The values that follow come from PubChem BioAssay (NCI).

Molecules are shown by their SMILES. Compounds without any hit were thinned out: in the full panel of roughly 83,000, 20% have a hit.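 Cell lines were cultured in 96-well plates, exposed to a single compound concentration, and assessed for percent growth 48 hours later.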 Values without a mark were called inactive. Active and inactive are the calls of the source. Rule for the calls: active = growth percent below 10; inactive = the rest.

Common to all, as to experiment: NCI-60 one-dose screen, 48 h (100 = growth as untreated, 0 = no growth, -100 = all killed)
Assay [1] deals with SK-MEL-2 melanoma. The conditions noted are these: 10 µM unless noted.
Assay [2] deals with EKVX NSCLC. The conditions noted are these: 10 µM unless noted.
For assay [3], the system named is SN12C renal. Particulars: 10 µM unless noted.
For assay [4], the system named is UO-31 renal. The conditions noted are these: 10 µM unless noted.
For assay [5], the system named is TK-10 renal. Particulars: 10 µM unless noted.
Assay [6] relates to ACHN renal. Particulars: 10 µM unless noted.
Assay [7] deals with CAKI-1 renal. Particulars: 10 µM unless noted.
The subject of assay [8] is A498 renal. The conditions noted are these: 10 µM unless noted.
Assay [9] concerns CCRF-CEM leukemia. The conditions noted are these: 10 µM unless noted.
The subject of assay [10] is MOLT-4 leukemia. Particulars: 10 µM unless noted.
Assay [11] has as its system SR leukemia. The conditions noted are these: 10 µM unless noted.
Assay [12] relates to RPMI-8226 leukemia. Particulars: 10 µM unless noted.
The subject of assay [13] is OVCAR-8 ovarian. The conditions noted are these: 10 µM unless noted.
In assay [14] the test system is OVCAR-5 ovarian. The conditions noted are these: 10 µM unless noted.
Assay [15] concerns OVCAR-4 ovarian. The conditions noted are these: 10 µM.
The subject of assay [16] is SK-OV-3 ovarian. Particulars: 10 µM unless noted.
Assay [17] has as its system IGROV1 ovarian. The conditions noted are these: 10 µM unless noted.
In assay [18] the test system is OVCAR-3 ovarian. The conditions noted are these: 10 µM unless noted.
Assay [19] concerns HS 578T breast. Particulars: 10 µM unless noted.
In assay [20] the test system is NCI/ADR-RES ovarian. Particulars: 10 µM unless noted.

With `Cn1cc(-c2noc(-c3cn(C)c4ncc(F)cc34)n2)c2cc(Cl)ccc21`, the growth in assay [1] is 101%; in [2], 47.1%; in [3], 40.8%; in assay [4], 53.3%; in assay [5], 28%; in assay [6], 10.2%. In addition, the growth is 43.2% in [7]; 69.2% in [8]; 99.7% in assay [9]; 78.2% in [10]; 34.5% in [11]; 67% in assay [12]. Further, the growth in assay [13] was 48.7%; in [14], 61.9%; in assay [15] it was -50.6% (active); in assay [16] it was 87.8%; in assay [17], 51.7%; in assay [18], 19.7%. Besides, the growth in [19] was 47%; in assay [20], 67.9%.

Turning to `CCOC(=O)COc1c(C)cc(SSc2cc(C)c(OCC(=O)OCC)c(C)c2)cc1C`, the growth in assay [1] is 100%; in [2] it was 107%; in assay [3], 102%; in assay [4], 82.4%; in [5], 87.5%; in assay [6] it was 107%. Moreover, the growth was 106% in assay [7]; 99.8% in assay [8]; 82.5% in [9]; 82.5% in [10]; 90.9% in assay [11]; 90.6% in assay [12]. The growth is 102% in assay [13]; 128% in [14]; 93.1% in [15]; 106% in assay [16]; 96.5% in assay [17]; 107% in [18]. For the same compound, the growth in assay [19] was 122%; in [20], 110%.

Consider `O=C(CCN1CCCCC1)c1ccc(Cl)cc1`, for which the growth in assay [1] was 104%; in [2], 101%; in assay [3] it was 111%; in [4] it was 96%; in [5], 103%; in assay [6] it was 110%. Moreover, the growth in assay [7] was 95.2%; in assay [8], 79.5%; in assay [9], 93.6%; in [10] it was 108%; in assay [11], 112%; in assay [12] it was 85.8%. Moreover, the growth in assay [13] was 113%; in [14], 102%; in [15], 105%; in assay [16], 103%; in assay [17], 107%; in assay [18] it was 106%. Further, the values for the growth in assay [19] and in assay [20] were 108% and 114%, respectively.

`CCCCC(CC)COC(=O)C[N+](C)(C)CCOC(c1ccccc1)c1ccccc1` (stereo not given): the growth in assay [1] was -26.9% (active); in [2] it was 57.9%; in assay [3] it was 43.2%; in [4] it was 95.6%; in assay [5] it was 53.7%; in assay [6], 101%. Further, the growth in [7] is 97.4%; in assay [8], 101%; in assay [9] it was 20.4%; in [10], 40.7%; in [11] it was -30.2% (active); in [12] it was -61% (active). For the same compound, the growth is 48.8% in assay [13]; 75.6% in assay [14]; 22.9% in assay [15]; 59% in [16]; -0.732% (active) in assay [17]; 19.2% in assay [18]. Moreover, the growth in assay [19] is 69.7%; in assay [20], 99.1%.

Regarding `Nc1nc(Cl)c2ncn(Cc3cc4c(cc3I)OCO4)c2n1`, the growth in assay [1] is 57.1%; in assay [2], 95.8%; in assay [3], 33%; in [4], 34.7%; in [5], 23.6%; in assay [6], 56.7%. Besides, the growth in assay [7] was 47.5%; in assay [8] it was 61.8%; in [9], 26.3%; in [10] it was 52.6%; in [11], 9.76% (active); in assay [12], 34.8%. For the same compound, the growth is 60.7% in assay [13]; 72.8% in assay [14]; 79.7% in [15]; 58.7% in assay [16]; 83.2% in assay [17]; 41.9% in assay [18]. Besides, the growth in assay [19] is 81.2%; in [20], 58%.

`Cn1cc(-c2noc(-c3cn(C)c4ncc(F)cc34)n2)c2cc(Br)ccc21`: the growth is 103% in assay [1]; 58.4% in assay [2]; 60.2% in [3]; 79.8% in [4]; 46.5% in assay [5]; 40.3% in [6]. Moreover, the growth in [7] is 53.5%; in [8] it was 91.9%; in assay [9], 80.8%; in assay [10] it was 71.1%; in assay [11], 37.1%; in assay [12] it was 87.9%. The growth in [13] is 55.2%; in assay [14] it was 64.4%; in [15], -40.3% (active); in assay [16] it was 84.4%; in assay [17], 73.3%; in [18] it was 38.5%. The growth in assay [19] was 58.7%; in assay [20], 61.5%.

On to `CC(C)C1=NOC(=O)C1=Cc1cn(-c2ccccc2)nc1-c1ccc(Br)cc1`, for which the growth in assay [1] is 87%; in [2], 93.3%; in assay [3], 84.8%; in [4] it was 67.9%; in assay [5] it was 91.5%; in assay [6], 81.5%. Further, the growth in assay [7] was 62.9%; in assay [8], 57%; in assay [9], 2.56% (active); in assay [10] it was -15.7% (active); in assay [11], -23.1% (active); in assay [12] it was -29.6% (active). Further, the growth in assay [13] was 80.8%; in assay [14], 100%; in assay [15] it was 98.8%; in [16], 99.9%; in assay [17], 72.5%; in assay [18] it was 85.4%. In addition, the values for the growth in assay [19] and in assay [20] were 70.4% and 101%, respectively.
